# TDP-43 yeast inh – inhibitors of TDP-43 toxicity in yeast | TDP-43 expressing yeast growth rescue, BacTiter-Glo, 24 h | Potency, µM (doses to about 46.1 µM), inactives show at the highest dose growth rescue (activation), actives largely listed as activators | actives 1.8% (n = 410,000) | AID 652104; note: % of control where 0% means no effect; nearly all actives have a fitted effect of over 50% in size
#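 Galactose-induced TDP-43 yeast, OD600=0.02, compound pinned; 24 hr, 30 deg C; BacTiter-Glo luminescence for growth. Inhibitors of TDP-43 toxicity read as activators.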
# FUS suppressor – suppressors of FUS proteinopathy in yeast; Potency, µM (series often up to 76.6 µM), hits mostly activators; actives 0.24% (n = 390,000); S. cerevisiae FUS-expressing, growth rescue, OD600, 24 h;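 note: plate controls were DMSO vehicle for no effect and reference control for full effect; nearly all actives have a fitted effect of over 55% in size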
#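 Quantitative HTS measuring growth restoration of FUS-toxic yeast. Galactose-induced cells (OD 0.005) were exposed 24hr at 30C to compounds at several concentrations, then absorbance at 600 nm was recorded.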
# aSyn yeast inh – inhibitors of alpha-synuclein toxicity in yeast | Yeast expressing alpha-synuclein, growth rescue, BacTiter-Glo, 24 h | Potency, µM (series often up to 46.1 µM), for inactives: at the highest dose growth rescue (activation), actives largely listed as activators | actives 0.14% (n = 370,000) | AID 652106; note: % of control where 0% means no effect; nearly all actives have a fitted effect of over 65% in size
#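 Readout is rescue of growth in alpha-synuclein-expressing yeast, so inhibitors of toxicity appear as activators. Growth after 24 hr at 30 deg C in galactose medium is quantified by luminescence.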
# Mito fusion yeast – inhibitors of mitochondrial division or activators of mitochondrial fusion | S. cerevisiae fusion-defective mutant growth rescue, CellTiterGlo 48 h | Potency, µM (titrated, usually from 46.1 µM), without a hit: top-dose growth rescue (activation), most hits filed as activators | actives 0.23% (n = 320,000) | AID 485298; note: % of control where 0% means no effect; nearly all actives have a fitted effect of over 45% in size
#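 Yeast fusion mutant, YPEG (non-fermentable carbon), compound, 48 h at 37C non-permissive; CellTiterGlo added, 10 min RT, luminescence read. Rescued growth = division inhibition.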
# Abeta yeast res – restores growth of yeast expressing A-beta42 peptide; yeast expressing A-beta42, growth rescue, OD600, 48 h; response scale: 0% DMSO, 100% iron-clioquinol control; Potency, µM (series often up to 46.1 µM), most hits filed as activators; actives 0.063% (n = 410,000); note: nearly all actives have a fitted effect of over 55% in size
#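 Yeast A-beta toxicity model in growth medium with pinned compounds, 48 h at 30 C; growth read as absorbance at 600 nm. Normalized to FeCl3/clioquinol equimolar mix (positive) and DMSO (negative).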
# * hit, by the source's call; i = inactive; ? = inconclusive; . = no result given; [ ] = remark or other dose. The list is not random: actives were taken first. Their share in the collection is about 2.2%. Calls come from the whole dose curve; as a rule, active = well fitted curve in the direction sought with a large enough effect; inconclusive = small, poorly fitted or top-dose-only effect, or another doubt; inactive = no such curve, though single readings can be large; an effect the other way counts as inactive or inconclusive. Potency is the fitted concentration of half-maximal effect.
SMILES,TDP-43 yeast inh,FUS suppressor,aSyn yeast inh,Mito fusion yeast,Abeta yeast res
Cc1cc(Nc2ccc(C)c(Cl)c2)n2nc(-c3ccccc3)nc2n1,9%,i,.,.,i
COc1ccc(-c2cc(NC(C)=O)c3ncc(-c4cccc(C(F)(F)F)c4)n3c2)c(OC)c1,13µM*,?,23%,.,i
Cc1cccc(N2CCN(C(=O)Cn3ncc4c3-c3ccccc3OC4)CC2)c1C,18µM*,?,.,.,i
CC(C)c1nc2ccc(C(=O)NCCCN3CCN(c4cccc(Cl)c4)CC3)cc2o1,16%,i,.,.,i
COc1cc(NC(=O)c2noc3c2CC(C)CC3)c(OC)cc1Cl (stereo not drawn),6%,i,.,.,i
COC(=O)C1CN(CCO)CCS(=O)(=O)N1Cc1cn(Cc2ccc(C)cc2)nn1 (stereo not drawn),.,i,.,.,.
S=c1nc(-c2ccccc2)n(-c2ccccc2)[nH]1,-8%,i,-2%,-18%,i
COCc1cc(C)nc2sc(C(=O)N3CCCCC3)c(N)c12,-35%,i,-5%,-1%,i
O=C(N/N=C\c1ccc([N+](=O)[O-])s1)C1COc2ccccc2O1 (stereo not drawn),3.5µM*,i,7%,-23%,i
CCOC(=O)C1CCCN(C(=O)c2ccccc2NC(=O)c2nsc3ccccc23)C1 (stereo not drawn),29%,i,.,.,i
Cc1c(C(=O)NCCSCc2ccc(F)cc2)cnn1-c1ccc(Cl)cc1,13µM*,i,11%,-7%,i
COc1ccc(-c2cc3nc(NCC4CCCCC4)n(C)c(=O)c3s2)cc1OC,20µM*,i,30%,.,22µM*
COc1cc(/C=N/NC(=O)C23CC4CC(CC(C4)C2)C3)cc(Br)c1O,2%,i,-1%,3%,i
Cc1ccccc1OCc1nc2ccccc2n1C,18µM*,i,-16%,-15%,i
CC(C)C1C(=O)N(Cc2cn(Cc3ccco3)nn2)CCS(=O)(=O)N1Cc1ccc(-c2ccc(Cl)c(Cl)c2)cc1 (stereo not drawn),28%,?,15%,.,i
CN(Cc1ccccc1)/[N+]([O-])=N/Oc1ccc([N+](=O)[O-])cc1[N+](=O)[O-],.,.,-72%,.,.
CCC(NC(=O)Nc1cc(OC)ccc1OC)c1c(-n2cccc2)sc2c1CCN(CC)C2 (stereo not drawn),13%,i,.,.,i
Cc1nc2ccccc2nc1Nc1cccc(Cl)c1,13µM*,i,13%,4%,?
C#CCOCCOCCOCCNc1nc(N2CCN(C(=O)C(Cc3cc4ccccc4[nH]3)n3cc(C(N)C(C)CC)nn3)CC2)nc(N2CCN(C(=O)C(Cc3cc4ccccc4[nH]3)n3cc(C(N)C(C)CC)nn3)CC2)n1 (stereo not drawn),9%,?,-28%,2%,i
CCOC(=O)Cn1c(=O)oc2cc(S(=O)(=O)NCc3ccc(F)cc3)ccc21,18%,i,.,.,i
Cc1nc(Nc2ccc3c(c2)OCCO3)c2c(C)c(C)sc2n1,11µM*,?,13%,3%,i
O=S(=O)(Nc1cccc2cccnc12)c1cccs1,.,.,22µM*,.,.
CC(C)(C)NC(=O)C(c1ccncc1)n1c(=O)c(-c2cc3ccccc3[nH]2)nc2ccccc21 (stereo not drawn),23%,?,?,.,i
Cc1c(Cl)ccc2sc(N3CCN(C(=O)C(C)C)CC3)nc12,22µM*,i,.,.,i
Cc1ccc(C)c(N2CCN(C(=O)c3cccc(-n4c(C)nc5cccnc54)c3)CC2)c1,20%,?,.,.,i
SMILES,TDP-43 yeast inh,FUS suppressor,aSyn yeast inh,Mito fusion yeast,Abeta yeast res
C/C(N)=C(/C#N)C(=O)CSc1nc2ccccc2c(=O)n1Cc1ccc(C)cc1,3%[9.22 µM],i,0%,-17%,i
COc1cc(C2Oc3ccccc3C=C2[N+](=O)[O-])cc(OC)c1OC (stereo not drawn),5µM*,i,?,-13%,i
CCOC(=O)c1c(NC(=O)CSc2nnc(C)s2)sc2c1CCN(C)C2,-2%,25µM*,-5%,6%,i
CC1(C)CC(=O)C=C(Nc2ccccc2NC(=O)c2cc(Cl)ccc2F)C1,.,i,.,.,.
Cc1ccc(-n2ccnc(NCc3ccccc3)c2=O)cc1C,32µM*,i,.,.,i
C#CCOCCOCCOCCNc1nc(N2CCN(C(=O)CCCCCCCCCCNC(=O)Cn3cc(C[C@@H](C)O)nn3)CC2)nc(N2CCN(C(=O)CCCCCCCCCCNC(=O)[C@@H](CCSC)n3cc(CCO)nn3)CC2)n1,8%,4µM*,-1%,-4%,i
Cc1ccc(Cn2c(C)c3cnn(CC(=O)N4CCN(c5cc(C)ccc5C)CC4)c(=O)c3c2C)cc1,16µM*,?,.,.,i
CN(C)CCNc1nc2sc3c(c2c(=O)n1CCc1ccccc1)CCCCC3,17%,i,-9%,11%,i
O=S(=O)(Nc1cccc2cccnc12)C1CC1,.,.,-5%,.,.
CC(=O)c1ccc(OCc2cc(C(=O)NC(C)c3cnn(C)c3)no2)cc1 (stereo not drawn),16%,i,3%,-2%,i
COC(=O)[C@]12C[C@H](CC(=O)NCCC(C)C)C(=O)N(Cc3cccc4ccccc34)C1=C[C@H](C(C)(C)C)O[C@@H]2C,.,22µM*,.,.,.
Cc1ccc(NS(=O)(=O)c2c(C)ccc3nsnc23)c([N+](=O)[O-])c1,22µM*,i,0%,-1%,i
CCC(C)Cn1c(C(C)C)nc2ccccc21 (stereo not drawn),-15%,i,4%,-3%,i
Clc1ncccc1OCc1ccccc1,13µM*,i,3%,.,i
CCOC(=O)c1ccc(C(=O)OCC)c(NC(=S)Nc2ccc([N+](=O)[O-])cc2OC)c1,18µM*,i,-16%,?,i
CCN(CC)CCCNC(=O)C1CCN(S(C)(=O)=O)CC1,5%,i,.,.,i
COc1cccc2nccc(/C=C/c3ccc(N(C)C)cc3)c12,.,.,-14%,.,.
COc1cc(OC)c(NC(=O)N2CCC(CN3CCCC3)CC2)cc1Cl,15%,i,.,.,i
COc1ccc(N2CCN(CCS(=O)(=O)c3cc(Cl)ccc3Cl)CC2)cc1,13µM*,i,-2%,3%,i
Cc1ccccc1CN1c2ccccc2S(=O)(=O)c2ccccc21,2%,i,.,.,i
CCC(=O)Nc1ccc(-c2nnc(SCc3ccccc3)n2C)cc1,.,.,-12%,.,.
O=c1oc2ccccc2c2oc3cc(O)c(O)cc3c12,-16%,8.9µM*,2%,4%,i
CCn1c(=NC(=O)CSC(C)=O)sc2cc(OC)ccc21,14µM*,i,4%,18%,?
Cc1ccccc1C(=O)Nc1nnc(-c2ccc(F)cc2)o1,?,i,18µM*,10%,22µM*

# Screening data (PubChem)
